Each structure is given as a SMILES string. The whole screen tested about 340,000 compounds, of which about 3,300 (0.97%) were called active. Not shown: some 9% with an inconclusive outcome. Calls follow the shape of the dose curve; as a rule, active = well fitted inhibition curve with a large enough effect; inconclusive = small, poorly fitted or top-dose-only effect, or effect the other way; inactive = flat fitted curve, though single readings scatter. Some of the results follow.
Potency is read from the fitted curve at half-maximal effect.

The nature of this assay: qHTS Assay for Modulators of miRNAs and/or Inhibitors of miR-21. Also: nearly all actives have a fitted effect of over 55% in size. Conditions: HeLa miR-21-FLuc reporter, luciferase luminescence, 48 h; actives lower the signal. The gist of the method:
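HeLa miR-21-FLuc reporter line, endogenous miR-21; 2000 cells/well in DMEM/10% FBS; compound titration up to ~40uM final, 48 h, 37 degree Celsius; luciferase detection reagent, 15 min lysis, CCD luminescence.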
Background: In qHTS, concentration-response curves come from the screen itself.
Consider `COc1ccc2nc(-c3ccccc3)cc(OC)c2c1`, for which the Potency is 14.7 µM (active).
Next, `C/C(=N\N=C\c1ccc(N(C)C)cc1)c1cccc([N+](=O)[O-])c1`: 13.1 µM (active); `Cc1nc2ccc(NC(=O)c3ccc4ccccc4n3)cc2s1`: 3.69 µM (active).
Next, `Cn1c(SCc2ccccc2Cl)nc2ccccc21`: 3.29 µM (active); `Cc1ccc(COc2ccc(C)nc2[N+](=O)[O-])cc1`: 0.927 µM (active); `CCOc1ccccc1NC(=O)CN1C(=O)CC(c2ccc(C)c(C)c2)=Nc2ccccc21`: 8.26 µM (active).
Consider `C/C(=N/NC(=O)c1ccoc1C)c1ccc(NC(=O)C2CCCC2)cc1`, for which the Potency was 1.31 µM (active).
The figure for `CC(=O)N1N=C(c2ccc(C)cc2)CC1c1ccc2c(c1)OCO2` (configuration not stated) is 7.36 µM (active).
The figure for `COc1ccccc1C(=O)OCc1nc(N)nc(Nc2ccccc2C)n1` is 18.5 µM (active); for `O=[N+]([O-])c1cccnc1NCCc1c[nH]c2ccccc12` it is 4.14 µM (active).
Next, `O=C(c1cnn(-c2cccc(F)c2)c1)c1ccccc1O`: 3.69 µM (active).
Take `C/C(=N/NC(=O)c1ccccc1)c1ccc(NC(=O)C(F)(F)F)cc1`: the Potency was 4.65 µM (active).
The figure for `CN(C)c1ccc(/C=C(\C#N)c2nc3ccccc3c(=O)[nH]2)cc1` is 0.131 µM (active); for `COC1=C/C(=C/c2c(O)c(C#N)c3ccccn23)C=CC1=O` it is 11.7 µM (active); for `COc1ccc(-c2cc3cc(OC)c(OC)cc3c(C)n2)cc1` it is 7.36 µM (active).
The figure for `C/C(=N/NC(=O)c1ccoc1C)c1cccc(NC(=O)C2CC2)c1` is 1.65 µM (active); for `Fc1ccc(-c2nnc(Cc3ccc(Cl)cc3)o2)cc1` it is 10.4 µM (active); for `Cc1ccccc1-n1c(C)cc(/C=N/Nc2ccc([N+](=O)[O-])cn2)c1C` it is 3.69 µM (active).
Turning to `CS(=O)(=O)N1N=C(c2ccc(Br)cc2)CC1c1ccc2c(c1)OCO2` (configuration not stated), the Potency was 0.927 µM (active).
With `C/C(=N/NC(=O)c1ccoc1C)c1cccc(NC(=O)C(F)(F)F)c1`, the Potency is 1.65 µM (active).
The figure for `C=CCSc1nnc(-c2ccc([N+](=O)[O-])cc2)o1` is 6.56 µM (active); for `CCn1c(SCc2ccccc2Cl)nc2ccccc21` it is 13.1 µM (active); for `O=C(/C(C=Nc1ccc(F)cc1)=C(/O)c1ccco1)C(F)(F)F` it is 4.14 µM (active).
As to `COc1ccc(NC(=S)Nc2ncccc2C)cc1OC`, the Potency is 5.21 µM (active).
The figure for `CCC(C(=O)N1CCN(c2cccc(C)c2C)CC1)n1nc(C)c2sc3ccccc3c2c1=O` (configuration not stated) is 8.26 µM (active).
For the molecule `CCOC(=O)c1c(C)nc(-c2ccccc2)nc1N`, the Potency is 4.65 µM (active).
`CC(=O)c1c(C)nc(-c2ccc(Cl)cc2)nc1N`: the Potency was 1.65 µM (active).
`CC1Cc2ccccc2N1C(=O)COc1ccc2c(c1)OCO2` (configuration not stated): the Potency was 11.7 µM (active).
Take `c1ccc(Nc2nc(-c3ccccc3)ns2)cc1`: the Potency is 0.414 µM (active).
The figure for `N#C/C(=C/c1ccc(O)c(O)c1)c1nc2ccccc2[nH]1` is 3.29 µM (active); for `O=C(NC1CCCC1)c1cc(-c2ccccc2)on1` it is 2.93 µM (active).
For the molecule `O=[N+]([O-])c1ccc(Cc2nnc(-c3ccc(F)cc3)o2)cc1`, the Potency was 0.826 µM (active).
The figure for `O=[N+]([O-])c1cccnc1NCCNc1ncc(C(F)(F)F)cc1Cl` is 2.93 µM (active).
The figure for `O=C(COc1ccc2c(c1)OCO2)Nc1ccccc1C(F)(F)F` is 16.5 µM (active); for `CCOC(=O)c1c(-c2ccccc2)cn2c(C)cc(C)nc12` it is 5.85 µM (active).
Next, `Cc1ccc(C(=O)Nc2cccnc2Cl)cc1Cl`: 3.69 µM (active); `Cc1ccc(OCc2ccc(Br)cc2)c([N+](=O)[O-])n1`: 2.61 µM (active).
On to `Cc1nc2ccc(C(=O)Nc3ccccc3Cl)cc2s1`, for which the Potency is 3.69 µM (active).
The figure for `COc1ccccc1NC(=O)COc1ccc2c(c1)OCO2` is 7.36 µM (active).
The figure for `CCOc1ncccc1C(=O)Nc1ccc2nc(C)sc2c1` is 8.26 µM (active); for `COc1ccc(NC(=O)c2ccccn2)cc1OC` it is 11.7 µM (active).
In the case of `O=C(CCCn1c(=O)c2cccn2c2ccccc21)Nc1cccc(Cl)c1`, the Potency was 2.93 µM (active).
The figure for `c1cnc(SCCOc2cccc3ccccc23)nc1` is 3.29 µM (active); for `CN(Cc1nc(-c2cccc(Cl)c2)no1)C1CCOCC1` it is 7.36 µM (active).
For the molecule `CCn1nc(C)c(/C=N/NC(=O)Cc2ccc(Cl)cc2)c1C`, the Potency is 11.7 µM (active).
The figure for `COc1ccc(NC(=S)c2ccc(N(C)C)cc2)cc1` is 1.17 µM (active).
Next, `Cc1ccc(-n2nnc(-c3cccnc3Cl)n2)cc1`: 0.521 µM (active); `CN1CCSc2ccc(C(=O)Nc3ccc(Cl)cc3)cc21`: 1.04 µM (active); `O=C(Nc1ccccc1F)c1ccc(Cn2cc(Cl)cn2)cc1`: 10.4 µM (active).
For `COc1ccc(NC(=O)CSc2nc(SC)ns2)cc1`, the Potency is 6.56 µM (active).
The figure for `COc1ccccc1C(=O)O/N=C(\N)c1ccccc1Cl` is 3.29 µM (active).
Next, `Cc1ccc(OCCSc2nc(N)cc(N)n2)cc1`: 4.65 µM (active).
For `O=C(NC1CCCCCC1)c1cc2c(=O)n3ccccc3nc2s1`, the Potency was 10.4 µM (active).
Next, `Cc1ccc(Oc2ncnc3sccc23)cc1`: 14.7 µM (active); `c1ccc(-c2cc(-c3ccccc3)[nH]n2)cc1`: 1.65 µM (active).
Take `S=C(N/N=C/c1ccc(Cl)cc1)N1CCOCC1`: the Potency is 9.27 µM (active).
Next, `Cn1c(C(=O)N2CCc3ccccc3C2)cc2oc3ccccc3c21`: 10.4 µM (active); `Cc1cc(C(=O)CN2C(=O)NC3(CCCCC3C)C2=O)c(C)n1Cc1cccs1` (configuration not stated): 5.21 µM (active); `O=C(Nc1ccn(-c2ccccc2)n1)c1ccccc1Br`: 13.1 µM (active).
The figure for `CS(=O)c1ccccc1-c1nc(-c2ccc(Cl)cc2)no1` (configuration not stated) is 6.56 µM (active); for `Cc1ccc(OCCn2cnc3c(N)ncnc32)cc1` it is 16.5 µM (active).
The figure for `O=S(=O)(Nc1cccc(-c2ccc(N3CCCCCC3)nn2)c1)c1cccc(F)c1` is 9.27 µM (active).
For `Cc1cc(OCc2cn3cccnc3n2)ccc1Cl`, the Potency is 7.36 µM (active).
With `Brc1c(CSc2nc3ccccc3o2)nc2ncccn12`, the Potency was 7.36 µM (active).
Next, `CSc1nc2ccc(NC(=O)c3ccco3)cc2s1`: 1.47 µM (active); `Clc1ccccc1-c1nc2ccccc2[nH]1`: 1.31 µM (active); `CNc1cccc2c1C(=O)c1ccccc1C2=O`: 11.7 µM (active).

These data come from PubChem BioAssay AID2289 (National Center for Advancing Translational Sciences (NCATS), 2010).
